This is an account of results in PubChem BioAssay AID1053 (University of Pittsburgh Molecular Library Screening Center, 2008).

SMILES strings stand for the structures. Where “and” joins values, the source holds several entries; their conditions need not be identical. Equal values may be shown once. Calls of active or inactive are those of the source. How the calls were made is not given here.

The target in this test is Serine/threonine-protein kinase PLK1 (Homo sapiens) (UniProt P53350). Description: Plk1 polo box domain binding inhibitors, SAR follow-up, biochemical, fluorescence polarization, purchased analogs (AID 1053). Conditions: Plk1 PBD fluorescence polarization peptide binding; at 20 µM; hits give high values. In general terms: In fluorescence polarisation assays a small probe gives low polarisation when free and higher when bound to something large.
Sequence of Serine/threonine-protein kinase PLK1 (Homo sapiens) (P53350 whole entry, looked up, the tested form may be a part): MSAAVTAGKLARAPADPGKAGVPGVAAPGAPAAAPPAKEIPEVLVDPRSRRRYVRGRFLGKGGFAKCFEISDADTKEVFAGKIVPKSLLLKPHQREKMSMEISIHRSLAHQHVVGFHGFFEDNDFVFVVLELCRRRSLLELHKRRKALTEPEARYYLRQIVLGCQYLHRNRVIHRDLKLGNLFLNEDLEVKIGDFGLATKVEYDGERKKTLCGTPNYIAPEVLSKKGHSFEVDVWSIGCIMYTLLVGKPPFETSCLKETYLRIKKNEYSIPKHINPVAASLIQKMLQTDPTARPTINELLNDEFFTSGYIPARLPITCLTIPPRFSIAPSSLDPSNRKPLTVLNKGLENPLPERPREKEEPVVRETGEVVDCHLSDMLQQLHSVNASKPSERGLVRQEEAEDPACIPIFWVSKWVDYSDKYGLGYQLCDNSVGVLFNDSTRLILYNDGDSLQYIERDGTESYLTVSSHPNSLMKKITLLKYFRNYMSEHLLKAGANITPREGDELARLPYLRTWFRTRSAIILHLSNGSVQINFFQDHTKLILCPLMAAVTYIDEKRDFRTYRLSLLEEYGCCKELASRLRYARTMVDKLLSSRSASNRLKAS
Take `CCCC(=O)c1c(O)[nH]c(=O)[nH]c1=O`: the inhibition was -47.7% (inactive) and -64.6% (inactive).
As for `CCn1nc(-c2ccccc2)nc2c(=O)n(C)c(=O)nc1-2`, the inhibition was -2.54% (inactive).
The result for `CCn1nc(-c2ccc([N+](=O)[O-])cc2)nc2c(=O)n(C)c(=O)nc1-2` reads 60.6% (active); that for `CCOC(=O)c1ccc(N=C(c2ccccc2)c2c(O)n(C)c(=O)n(C)c2=O)cc1`, -58.1% (inactive).
Take `Cn1c(O)c(C(=O)c2ccccc2Cl)c(=O)n(C)c1=O`: the inhibition is -36.4% (inactive).
The result for `O=C1NC(=O)C(=Cc2cccn2-c2ccc([N+](=O)[O-])cc2)C(=O)N1` reads -40.9% (inactive); that for `CCn1nc(-c2ccccc2Cl)nc2c(=O)n(C)c(=O)nc1-2`, 43.6% (inactive); that for `Cn1nc(-c2ccccc2)nc2c(=O)n(C)c(=O)nc1-2`, 31.4% (inactive).
With `O=C1NC(=O)C(=Cc2c3ccccc3cc3ccccc23)C(=O)N1`, the inhibition is -41.5% (inactive).
With `COc1cc(Br)cc(C=C2C(=O)NC(=O)NC2=O)c1O`, the inhibition was -39.8% (inactive).
With `Cc1ccc(-c2nc3c(=O)n(C)c(=O)nc-3n(C)n2)cc1`, the inhibition was 43.1% (inactive).
The result for `COc1cc(C=C2C(=O)NC(=O)NC2=O)cc(Cl)c1O` reads -40.9% (inactive); that for `CCN(CC)CCOC(=O)c1ccc(N=Cc2c(O)[nH]c(=O)[nH]c2=O)cc1`, -148% (inactive) and -184% (inactive).

The inhibition is the drop in the measured response relative to a control, in per cent.
